IL-1B inflam inh: blocks inflammasome-driven IL-1 beta release | 4.7% of 360,000 active | activity change, % at 57.5 µM | THP-1 LPS/ATP IL-1B secretion, AlphaLISA, 16 h; stronger effect = lower value; in the data active = activity change below about -50%; inconclusive = mostly about -30% to -49%
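THP-1 cells pretreated 1 hr with compounds (up to 57.5 uM final), then stimulated with LPS (250 ng/mL final) plus ATP (1.25 mM final); secreted IL-1B measured by AlphaLISA after 16 hr, decreased signal indicating inhibition.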
VP16 counter: counter-screen for ROR gamma inhibitors: Gal4-VP16 reporter; AID 2546; Potency, µM (doses to about 53.6 µM), inactives show top-dose activity, negative = inhibition, actives largely listed as inhibitors; Drosophila S2 Gal4-VP16 UAS-luciferase, luminescence, 20 h; 3.5% of 310,000 active;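 also: Gal4-VP16 expression switched on by copper sulfate through the metallothionein promoter; potency is read from the fitted curve at half-maximal effect; nearly all actives have a fitted effect of over 50% in size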
DT40 TDP1 no CPT: qHTS for Inhibitors of human tyrosyl-DNA phosphodiesterase 1 (TDP1): qHTS in cells in absence of CPT; DT40 Tdp1-/- hTDP1 cells, no CPT, ATP luminescence, 48 h; Potency, µM (doses to about 46.2 µM), for the others: at the top dose activity change, negative = growth inhibition, usual class: inhibitors; 15% of 420,000 active; also: potency is read from the fitted curve at half-maximal effect; nearly all actives have a fitted effect of over 55% in size
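Luminescent ATP content (CellTiter-Glo) served as the growth readout. Knockout chicken DT40 cells expressing human TDP1 were exposed to compounds without camptothecin for a minimum 48 hr at 37 °C.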
DT40 TDP1 CPT: growth inhibition of DT40 Tdp1-/-;hTDP1 cells with camptothecin (screen for TDP1 inhibitors) | chicken DT40 Tdp1-/-;hTDP1 cells + 20 nM CPT, ATP luminescence, 48 h | Potency, µM (titrated, usually from 46.2 µM), for inactives: at the top dose activity change, negative = growth inhibition, most hits filed as inhibitors | 12% of 420,000 active | AID 686979; also: potency is read from the fitted curve at half-maximal effect; nearly all actives have a fitted effect of over 55% in size
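Cell growth measured by CellTiter-Glo luminescence after a minimum 48 h, 37 C compound exposure with 20 nM CPT in Tdp1-knockout DT40 cells stably expressing hTDP1, seeded 400/well; qHTS titration format.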
RORg inh: ROR gamma (mouse) transcription inhibition; Potency, µM (titrated, usually from 53.6 µM), inactives show top-dose activity change, negative = inhibition, most hits filed as inhibitors; P51450; Drosophila S2 Gal4-RORgamma UAS-luciferase reporter, 20 h; 5.4% of 310,000 active; also: potency is read from the fitted curve at half-maximal effect; nearly all actives have a fitted effect of over 60% in size
Target sequence (P51450 whole entry, looked up, the tested form may be a part): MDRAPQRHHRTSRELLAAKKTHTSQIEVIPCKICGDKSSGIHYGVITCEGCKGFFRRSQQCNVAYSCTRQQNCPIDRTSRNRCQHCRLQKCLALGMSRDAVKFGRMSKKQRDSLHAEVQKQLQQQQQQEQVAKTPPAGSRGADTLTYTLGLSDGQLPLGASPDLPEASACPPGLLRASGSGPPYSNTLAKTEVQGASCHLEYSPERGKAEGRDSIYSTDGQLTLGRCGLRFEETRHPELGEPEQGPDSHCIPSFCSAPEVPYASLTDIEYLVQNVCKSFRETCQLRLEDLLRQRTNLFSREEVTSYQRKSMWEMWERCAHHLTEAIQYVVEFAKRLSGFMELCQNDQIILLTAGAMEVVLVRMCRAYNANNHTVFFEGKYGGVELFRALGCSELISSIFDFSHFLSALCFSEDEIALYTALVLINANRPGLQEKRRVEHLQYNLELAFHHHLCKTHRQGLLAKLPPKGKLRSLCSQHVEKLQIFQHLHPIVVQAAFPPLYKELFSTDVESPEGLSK
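Schneider cells (Drosophila), stable Gal4 DBD–ROR gamma + UAS-luc; 1 hr cmpd preincubation; Cu2+ induction 700 uM final; 20 hr ambient; luminescence.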
LDHA inh: inhibitors of human lactate dehydrogenase A; activity change, % (values are at about 110 or 230 µM); AID 1347041; 0.15% of 480,000 active; purified LDHA, NADH/diaphorase-resazurin fluorescence; stronger effect = lower value; in the data active = activity change below about -30%; inconclusive = mostly about -25% to -30%;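 also: plate controls were DMSO wells for no effect and wells without enzyme for full effect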
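Enzyme activity of human lactate dehydrogenase 5 (2 nM; 0.06 mM NADH, 0.2 mM pyruvate, 5 min, RT) is measured via a resazurin/diaphorase fluorescence readout of residual NADH.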
* hit, by the source's call; ? = inconclusive; nt = no result shown; [ ] = another dose, or the depositor's remark. A selection: hits, their analogues and other compounds. The true share with any hit is near 18%. Unless noted, calls follow the shape of the dose curve; as a rule, active = well fitted curve in the direction sought with a large enough effect; inconclusive = small, poorly fitted or top-dose-only effect, or another doubt; inactive = no such curve, though single readings can be large; an effect the other way counts as inactive or inconclusive. Unless noted, % is scaled to controls: 0 for no effect and ±100 for the full control effect.

SMILES | IL-1B inflam inh | VP16 counter | DT40 TDP1 no CPT | DT40 TDP1 CPT | RORg inh | LDHA inh
CCOc1ccc(-n2c(C)cc(C(=O)CCl)c2C)cc1 | -99* | 1% | 4.6µM* | 2.9µM* | ? | -7
Cc1ccc(NC(=O)CSc2nc(CN(C)C)nc3ccccc23)c(C)c1 | nt | nt | nt | nt | nt | -1
COc1ccc(NC(=O)CC2C(=O)N(c3ccc(Cl)cc3)C(=S)N2NC(=O)c2cccc(F)c2)cc1 (stereo unspecified) | -10 | 18µM* | -14% | -19% | 10µM* | -6
CCCCCCCOC(=O)Nc1ccc(C)cc1 | nt | nt | nt | nt | nt | 0
COC(=O)c1sc(S(=O)(=O)Nc2ccc(Br)cc2F)c(C(=O)OC)c1C | nt | nt | nt | nt | nt | -15
Cc1ccc(S(=O)(=O)N2CCN(CC(=O)NC(=O)NC(C)(C)C)CC2)cc1C | nt | nt | nt | nt | nt | -2
Brc1cc(Br)c[n+](CCc2ccccc2)c1 | nt | nt | 14µM* | 11µM* | nt | nt
O=C(NC(c1ccccc1)c1ccc2ccccc2n1)C1CCN(Cc2ccc(Cl)c(Cl)c2)CC1 (stereo unspecified) | ? | nt | 15µM* | ? | nt | -8
Nc1cc(-c2ccc(Br)cc2)nn1Cc1ccccc1 | -69* | 2% | -18% | ? | ? | -1
CC[C@@H](C)[C@@H]1CN([C@@H](CN2CCC[C@H]2CN2C(N)=NC[C@H]2CC(C)C)C(C)C)C(=N)N1CCCC1CCCC1 | ? | nt | ? | ? | nt | -2
O=C(CBr)c1ccc(Oc2ccc(C(=O)C[n+]3ccccc3Cl)cc2)cc1 | nt | nt | ? | ? | nt | -72*
COC(=O)c1nnn(-c2ccc(F)c(Cl)c2)c1C(=O)OC | -15 | 17% | -1% | -5% | -12% | -3
Cc1ccc2nc(-c3ccc4c(c3)OCCO4)cc(C(=O)O)c2c1 | 14 | 7%[0.365 µM] | 4% | -6% | 5µM* | -6
Brc1ccc2nc(-c3ccco3)c(Cc3ccccc3)n2c1 | -22 | nt | ? | ? | nt | -1
CC(C)OCCCNC(=O)CCC(=O)NNc1nc2ccccc2c2nc(-c3ccccc3)nn12 | -22 | ? | ? | -79% | 38% | 2
CCOC(=O)C(=O)N(C)c1c(CC)nc2c(OCCC3CCCCC3)cccn12 | -24 | nt | 18µM* | ? | nt | 0
O=C1C2C3c4ccccc4C(c4ccccc43)[C@@H]2c2nc3ccccc3n21 (stereo partly specified) | 1 | -9% | 10µM* | 12µM* | 11µM* | -2
COc1ccccc1N1CCN(C(=O)CCn2cnc3onc(-c4ccc(F)cc4)c3c2=O)CC1 | nt | nt | 21µM* | ? | nt | -8
CC(=O)[C@@H]1[C@@H](C(=O)c2ccc(F)cc2)[C@]2(C(=O)Nc3ccccc32)[C@H]2C=Cc3cc(F)ccc3N12 | -74* | -8% | ? | ? | 19% | 18
O=C(Nc1cccc(NC(=O)c2ccc(Cl)cc2Cl)c1)c1cccnc1 | -54* | 2% | ? | ? | -10% | -11
COc1ccc(CNc2nc(NCc3ccc(OC)cc3)c3[nH]cnc3n2)cc1 | 10 | -20% | 29µM* | ? | -20% | -9
Cc1c(C(=O)OCC(=O)Nc2ccccc2OC(F)F)cccc1[N+](=O)[O-] | 16 | 1% | -17% | -13% | 19% | 1
COc1cc(Cl)c(NS(=O)(=O)c2ccc(-c3coc(C)n3)cc2)c(OC)c1 | nt | nt | 4.1µM* | 3.7µM* | nt | 4
CC(=O)Nc1cccc(Oc2ncnc3scc(-c4ccc(C(C)C)cc4)c23)c1 | -52* | -2% | 1.2µM* | 1.3µM* | ? | 1
COc1ccc(C(N)c2csc(Nc3ccc(C(F)(F)F)cn3)n2)cc1 (stereo unspecified) | -8 | nt | 18µM* | ? | nt | -5
SMILES | IL-1B inflam inh | VP16 counter | DT40 TDP1 no CPT | DT40 TDP1 CPT | RORg inh | LDHA inh
COc1ccc2c(c1)c(C(C(=O)O)N1CCC(Cc3ccccc3)CC1)cn2CC(=O)O (stereo unspecified) | nt | nt | nt | nt | nt | 2
CC(C)CN1CN(Cc2ccccc2)CNC1=S | -4 | 5.6µM* | -4% | 0% | 4µM* | -10
CC1(C)CC(=O)C(C=Nc2ccc(C(=O)c3ccccc3)cc2N=CC2=C(O)CC(C)(C)CC2=O)=C(O)C1 | 10 | -9% | ? | ? | 16µM* | 1
CCCCCCn1nc(C(=O)OCC(=O)Nc2ccc(C)c(F)c2)c2ccccc2c1=O | nt | nt | nt | nt | nt | 0
CC(C)c1ccccc1NC(=O)c1ccc2ccccc2n1 | nt | nt | nt | nt | nt | 1
O=C(NCCCN1CCN(c2ccc(F)cc2)CC1)NC12CC3CC(CC(C3)C1)C2 | ? | -17% | 21µM* | 16µM* | -13% | -1
O=C(COC(=O)C1CCCN1C(=O)C12CC3CC(CC(C3)C1)C2)c1ccc(Br)cc1 (stereo unspecified) | -11 | -20% | ? | ? | 2% | -5
Cc1ccc(NC(=O)C(C)n2cccn2)c(Br)c1 (stereo unspecified) | nt | nt | nt | nt | nt | 6
CCN(CC)C(=O)COC(=O)c1ccc(C)c(NC(=O)c2ccco2)c1 | 21 | 1% | 1% | -6% | 23% | -3
Cc1cc(NCCO)nc(-n2nc(C)cc2C)n1 | 0 | 20µM* | -5% | 13% | 6.3µM* | -4
COc1ccc(C(=O)Oc2ccc3c(C)cc(=O)oc3c2C(C)=O)cc1 | 5 | 4% | -14% | 2% | -5% | -1
COc1ccc(C(=O)COC(=O)C(Cc2c[nH]c3ccccc23)NC(=O)c2ccc(C(C)(C)C)cc2)cc1 (stereo unspecified) | nt | nt | 13µM* | 18µM* | nt | 2
CCN(CC(=O)NC(C)C)C(=O)CSc1nc2ccccc2o1 | nt | nt | nt | nt | nt | 1
CCOC(=O)C1CCN(C(=O)c2cn(-c3ccccc3)nc2-c2ccc(Cl)cc2)CC1 | nt | nt | nt | nt | nt | 7
CCOC(=O)C1(Cc2cccc(OC)c2)CCCN(C(=O)c2ccccc2C)C1 (stereo unspecified) | 23 | 4% | 16µM* | ? | -1% | 2
O=C(NC(c1ccc2ccccc2n1)c1cccs1)C1CCN(Cc2cccc(C(F)(F)F)c2)CC1 (stereo unspecified) | -66* | nt | 10µM* | 7.3µM* | nt | -6
Cc1ccc2c(CN3CCN(C(=O)c4ccc(Br)cc4)CC3)cc(=O)oc2c1 | nt | nt | ? | 21µM* | nt | -1
O=C(c1c(F)cccc1F)N(Cc1ccc2cc[nH]c2c1)C1CC1 | nt | nt | nt | nt | nt | -8
C1=Cc2ccccc2/C1=C\c1cccc(/C=C2\C=Cc3ccccc32)c1 | nt | nt | ? | ? | nt | -2
Cc1cc(C(=O)N/N=C/C=C/c2ccc(Br)cc2)n[nH]1 | 13 | 2% | 11% | -1% | -22% | -1
COC(=O)CNC(=S)NC(=O)c1ccc(C(C)(C)C)cc1 | 4 | -22%[10 µM] | -27% | -23% | 6.3µM* | 2
COc1ccc(Cn2c(=S)[nH]c3cc(C(=O)N4CCN(c5ccccc5)CC4)ccc3c2=O)cc1 | 60 | 2% | ? | ? | ? | -3

From PubChem BioAssay
